Assay results: the supplement of paper PMC11732987, “Enantioselective OTUD7B fragment discovery through chemoproteomics screening and high-throughput optimisation” (Communications Chemistry, 2025)
Unmarked numbers belong to inactive results.

Legend:
Assay in all cases: log2 ratio of Biotin-Ahx-Ub-VS probe labelling (fragment/DMSO); higher = less target engagement (more negative = stronger competition), active = hit call of the paper (q ≤ 0.05, log2 ratio ≤ -1)
Details in all cases: compound concentration: 200 uM; treatment time: 3 h
ALG13 = target: T1, ALG13 (UniProt Q9NP73)
T1 sequence (whole entry): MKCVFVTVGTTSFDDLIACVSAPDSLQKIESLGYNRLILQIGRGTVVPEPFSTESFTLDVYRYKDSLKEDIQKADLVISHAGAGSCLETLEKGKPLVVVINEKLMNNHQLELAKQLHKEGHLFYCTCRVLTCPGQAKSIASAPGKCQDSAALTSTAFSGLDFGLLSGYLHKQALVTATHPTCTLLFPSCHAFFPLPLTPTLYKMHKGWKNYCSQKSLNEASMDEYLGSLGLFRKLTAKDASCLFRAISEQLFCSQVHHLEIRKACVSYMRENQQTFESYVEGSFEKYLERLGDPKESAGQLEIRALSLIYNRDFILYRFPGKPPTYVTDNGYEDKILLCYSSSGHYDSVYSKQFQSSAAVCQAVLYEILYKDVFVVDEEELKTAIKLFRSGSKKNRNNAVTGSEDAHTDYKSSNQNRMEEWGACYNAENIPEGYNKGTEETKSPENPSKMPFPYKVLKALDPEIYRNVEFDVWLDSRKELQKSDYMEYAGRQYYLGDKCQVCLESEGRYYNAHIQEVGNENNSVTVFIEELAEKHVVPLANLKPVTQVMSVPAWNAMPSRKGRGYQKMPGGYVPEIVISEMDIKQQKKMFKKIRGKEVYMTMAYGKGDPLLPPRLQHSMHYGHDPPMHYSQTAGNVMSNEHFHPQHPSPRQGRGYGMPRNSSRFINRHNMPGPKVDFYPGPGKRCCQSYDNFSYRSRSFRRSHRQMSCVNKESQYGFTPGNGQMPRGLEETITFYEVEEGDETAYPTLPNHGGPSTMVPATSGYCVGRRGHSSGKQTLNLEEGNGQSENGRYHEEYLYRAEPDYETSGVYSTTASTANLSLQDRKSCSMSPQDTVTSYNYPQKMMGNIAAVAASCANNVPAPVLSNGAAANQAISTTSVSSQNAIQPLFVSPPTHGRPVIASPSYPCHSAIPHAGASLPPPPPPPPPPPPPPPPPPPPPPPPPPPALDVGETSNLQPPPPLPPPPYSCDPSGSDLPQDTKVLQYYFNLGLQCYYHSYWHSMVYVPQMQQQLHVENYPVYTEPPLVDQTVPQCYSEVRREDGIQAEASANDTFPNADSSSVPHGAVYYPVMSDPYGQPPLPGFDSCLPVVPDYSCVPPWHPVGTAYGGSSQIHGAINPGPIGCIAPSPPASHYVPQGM
Summary of the method: (§1)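 Fragment (200 µM) or vehicle was incubated for 3 h with triplicate HEK293T lysate samples of 495 µg, which were then treated with Biotin-Ahx-Ub-VS at 0.5 µM final for 1 h. Labelled DUBs were enriched on NeutrAvidin, digested with LysC and trypsin, and analysed by diaPASEF LC-MS/MS. Values are average log2 fragment/vehicle ratios from an unpaired t-test on global-median-normalised Spectronaut label-free quantities, using proteins with ≥2 unique peptides.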

ATXN3 = ATXN3 (UniProt P54252)
Summary of the method: as §1

BAP1 = target: T2, BAP1 (UniProt Q92560)
T2 sequence (whole entry): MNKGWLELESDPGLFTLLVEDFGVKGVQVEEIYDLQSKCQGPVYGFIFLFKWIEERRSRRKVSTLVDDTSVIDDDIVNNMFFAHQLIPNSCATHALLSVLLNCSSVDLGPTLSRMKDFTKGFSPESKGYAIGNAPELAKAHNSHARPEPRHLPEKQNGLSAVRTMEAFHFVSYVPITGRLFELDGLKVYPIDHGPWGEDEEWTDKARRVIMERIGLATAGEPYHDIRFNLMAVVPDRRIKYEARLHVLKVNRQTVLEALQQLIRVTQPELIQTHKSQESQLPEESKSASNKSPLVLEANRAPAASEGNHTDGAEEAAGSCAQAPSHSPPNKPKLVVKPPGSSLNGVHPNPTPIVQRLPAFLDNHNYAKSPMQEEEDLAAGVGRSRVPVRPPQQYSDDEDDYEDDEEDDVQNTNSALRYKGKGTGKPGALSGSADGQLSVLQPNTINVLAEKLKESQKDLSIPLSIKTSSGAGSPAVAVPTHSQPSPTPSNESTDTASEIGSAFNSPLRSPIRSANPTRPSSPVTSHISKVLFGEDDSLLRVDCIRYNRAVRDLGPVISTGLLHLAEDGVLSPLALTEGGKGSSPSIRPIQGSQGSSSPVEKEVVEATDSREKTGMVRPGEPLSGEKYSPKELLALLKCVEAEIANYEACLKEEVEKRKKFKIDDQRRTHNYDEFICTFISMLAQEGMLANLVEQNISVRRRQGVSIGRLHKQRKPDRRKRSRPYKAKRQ
Summary of the method: as §1

EIF3F = EIF3F (UniProt O00303)
Summary of the method: as §1

EIF3H = EIF3H (UniProt O15372)
Summary of the method: as §1

FAM105A = target: T3, FAM105A (UniProt Q9NUU6)
T3 sequence (whole entry): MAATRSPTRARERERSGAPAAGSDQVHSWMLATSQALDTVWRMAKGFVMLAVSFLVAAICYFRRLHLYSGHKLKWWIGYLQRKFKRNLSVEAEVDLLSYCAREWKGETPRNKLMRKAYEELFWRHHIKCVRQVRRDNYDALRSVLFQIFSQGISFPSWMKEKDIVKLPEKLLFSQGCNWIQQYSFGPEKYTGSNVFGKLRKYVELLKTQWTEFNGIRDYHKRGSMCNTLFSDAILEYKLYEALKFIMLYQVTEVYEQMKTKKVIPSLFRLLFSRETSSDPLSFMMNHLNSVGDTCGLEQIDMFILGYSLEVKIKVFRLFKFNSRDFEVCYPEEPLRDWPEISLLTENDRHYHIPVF
Summary of the method: as §1

OTUB1 = OTUB1 (UniProt Q96FW1)
Summary of the method: as §1

OTUD4 = target: T4, OTUD4 (UniProt Q01804)
T4 sequence (whole entry): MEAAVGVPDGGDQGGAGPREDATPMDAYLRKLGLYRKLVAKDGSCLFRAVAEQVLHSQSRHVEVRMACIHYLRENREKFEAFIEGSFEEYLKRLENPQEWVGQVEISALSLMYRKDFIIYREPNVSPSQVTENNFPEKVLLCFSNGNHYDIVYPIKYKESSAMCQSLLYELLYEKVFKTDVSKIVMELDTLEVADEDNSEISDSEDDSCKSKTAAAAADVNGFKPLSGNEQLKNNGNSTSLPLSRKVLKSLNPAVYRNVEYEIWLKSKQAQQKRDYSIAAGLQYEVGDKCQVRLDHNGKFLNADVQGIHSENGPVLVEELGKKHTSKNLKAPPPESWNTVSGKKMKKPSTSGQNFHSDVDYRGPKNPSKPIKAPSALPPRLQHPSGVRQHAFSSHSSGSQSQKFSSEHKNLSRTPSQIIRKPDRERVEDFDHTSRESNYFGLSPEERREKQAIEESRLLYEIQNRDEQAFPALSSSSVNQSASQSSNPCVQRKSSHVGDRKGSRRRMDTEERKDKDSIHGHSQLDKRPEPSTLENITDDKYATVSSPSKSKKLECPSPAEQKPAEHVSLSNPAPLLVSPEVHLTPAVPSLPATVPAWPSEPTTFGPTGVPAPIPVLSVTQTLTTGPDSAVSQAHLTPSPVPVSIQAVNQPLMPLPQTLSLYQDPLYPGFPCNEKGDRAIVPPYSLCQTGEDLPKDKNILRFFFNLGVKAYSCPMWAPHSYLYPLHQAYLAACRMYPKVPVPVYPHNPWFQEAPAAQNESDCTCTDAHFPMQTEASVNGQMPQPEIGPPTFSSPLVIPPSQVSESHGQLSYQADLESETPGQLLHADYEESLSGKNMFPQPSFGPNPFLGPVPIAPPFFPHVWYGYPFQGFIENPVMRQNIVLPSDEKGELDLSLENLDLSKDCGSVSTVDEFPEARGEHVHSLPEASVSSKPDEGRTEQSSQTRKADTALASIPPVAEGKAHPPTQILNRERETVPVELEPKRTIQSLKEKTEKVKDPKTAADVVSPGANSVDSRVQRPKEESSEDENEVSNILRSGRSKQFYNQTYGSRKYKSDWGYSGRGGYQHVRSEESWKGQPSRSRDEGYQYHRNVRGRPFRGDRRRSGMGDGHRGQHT
Summary of the method: as §1

OTUD5 = target: T5, OTUD5 (UniProt Q96G74)
T5 sequence (whole entry): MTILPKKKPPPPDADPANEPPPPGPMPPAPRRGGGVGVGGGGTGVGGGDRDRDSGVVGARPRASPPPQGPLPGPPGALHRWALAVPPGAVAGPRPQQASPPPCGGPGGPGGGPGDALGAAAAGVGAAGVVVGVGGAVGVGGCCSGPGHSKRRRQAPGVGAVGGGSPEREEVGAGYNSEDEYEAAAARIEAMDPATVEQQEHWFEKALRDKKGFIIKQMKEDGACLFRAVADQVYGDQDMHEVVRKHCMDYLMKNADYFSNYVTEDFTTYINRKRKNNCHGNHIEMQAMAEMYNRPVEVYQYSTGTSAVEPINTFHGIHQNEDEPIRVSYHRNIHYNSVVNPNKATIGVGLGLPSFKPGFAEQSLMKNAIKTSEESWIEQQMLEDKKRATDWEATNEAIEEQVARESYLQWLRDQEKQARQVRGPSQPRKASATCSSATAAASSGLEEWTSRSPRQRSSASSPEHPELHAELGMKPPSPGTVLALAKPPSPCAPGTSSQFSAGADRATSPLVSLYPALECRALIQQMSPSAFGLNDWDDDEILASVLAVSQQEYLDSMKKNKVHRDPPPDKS
Summary of the method: as §1

Sequence of OTUB1 (Q96FW1 whole entry): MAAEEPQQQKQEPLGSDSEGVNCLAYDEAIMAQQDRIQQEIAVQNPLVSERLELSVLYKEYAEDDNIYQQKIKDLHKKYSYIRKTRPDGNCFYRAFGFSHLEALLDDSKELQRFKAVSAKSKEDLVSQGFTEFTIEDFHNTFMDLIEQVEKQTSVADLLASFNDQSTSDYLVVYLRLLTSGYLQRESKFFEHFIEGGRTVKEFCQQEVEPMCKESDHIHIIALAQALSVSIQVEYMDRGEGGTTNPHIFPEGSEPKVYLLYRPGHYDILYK
Sequence of EIF3F (O00303 whole entry): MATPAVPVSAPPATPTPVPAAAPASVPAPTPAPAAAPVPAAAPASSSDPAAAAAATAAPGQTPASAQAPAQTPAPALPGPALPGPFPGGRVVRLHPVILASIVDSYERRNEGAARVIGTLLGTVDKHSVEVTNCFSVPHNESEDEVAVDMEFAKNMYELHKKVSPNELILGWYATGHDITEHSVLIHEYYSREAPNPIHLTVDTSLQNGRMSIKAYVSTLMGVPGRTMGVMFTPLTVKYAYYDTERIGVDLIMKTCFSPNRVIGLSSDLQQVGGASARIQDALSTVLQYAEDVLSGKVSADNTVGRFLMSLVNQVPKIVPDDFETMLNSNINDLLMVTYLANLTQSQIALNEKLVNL
Sequence of EIF3H (O15372 whole entry): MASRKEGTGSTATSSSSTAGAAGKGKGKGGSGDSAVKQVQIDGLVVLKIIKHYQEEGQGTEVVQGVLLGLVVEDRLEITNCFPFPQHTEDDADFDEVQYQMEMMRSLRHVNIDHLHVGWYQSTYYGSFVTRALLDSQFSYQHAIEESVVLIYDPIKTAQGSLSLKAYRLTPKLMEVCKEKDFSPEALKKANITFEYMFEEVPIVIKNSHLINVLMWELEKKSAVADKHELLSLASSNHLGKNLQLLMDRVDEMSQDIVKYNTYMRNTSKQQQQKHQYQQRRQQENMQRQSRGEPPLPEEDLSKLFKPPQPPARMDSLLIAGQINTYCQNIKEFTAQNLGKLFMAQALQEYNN
Sequence of ATXN3 (P54252 whole entry): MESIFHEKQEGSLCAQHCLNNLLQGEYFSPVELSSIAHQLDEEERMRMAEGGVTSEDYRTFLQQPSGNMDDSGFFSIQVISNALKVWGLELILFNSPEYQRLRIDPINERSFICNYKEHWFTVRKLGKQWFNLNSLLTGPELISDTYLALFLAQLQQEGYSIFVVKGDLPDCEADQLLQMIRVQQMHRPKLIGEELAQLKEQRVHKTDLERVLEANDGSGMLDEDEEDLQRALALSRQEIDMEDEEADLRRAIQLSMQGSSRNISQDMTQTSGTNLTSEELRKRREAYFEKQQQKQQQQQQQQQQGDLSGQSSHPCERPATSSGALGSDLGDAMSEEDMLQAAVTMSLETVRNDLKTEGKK

**Q.** For `O=C(CCl)N1CCOCC1C1CC1` (centres undefined), which “log2 ratio of Biotin-Ahx-Ub-VS probe labelling” value (“log2 ratio” for short) (ALG13) is on record?
**A.** -1.36 (active)

**Q.** What about the “log2 ratio” value (ATXN3) of the same compound?
**A.** -0.209

**Q.** What about the “log2 ratio” value (BAP1) of the same compound?
**A.** -0.299

**Q.** And the “log2 ratio” value (EIF3F)?
**A.** -0.527

**Q.** And the “log2 ratio” value (EIF3H)?
**A.** 0.16

**Q.** What about the “log2 ratio” value (FAM105A) of the same compound?
**A.** 0.635

**Q.** And the “log2 ratio” value (OTUB1)?
**A.** -0.181

**Q.** What about the “log2 ratio” value (OTUD4) of the same compound?
**A.** -0.865

**Q.** And the “log2 ratio” value (OTUD5)?
**A.** -0.313
